Tested on: Plasmodium falciparum
Test: GSK_TCMDC: Inhibition of Plasmodium falciparum Dd2 in whole red blood cells, using parasite LDH activity as an index of growth. Test compounds present at 2uM
Type: functional

First: CC(C)N1CCC(NC(=O)N2CCCN(c3ncnc4cc(-c5ccc(Cl)cc5)sc34)CC2)CC1.O=C(O)C(F)(F)F
Second: CN1CCN(CCCN(Cc2cccc(-c3ccc(CNC4CCCC4)cc3)c2)C(=O)CCC2CCCC2)CC1.O=C(O)C(F)(F)F
The Inhibition of the first is lower: 7% for the first, 84% for the second.

Going from `COc1cc(NC(=O)c2ccc3oc4ccccc4c3c2)ccc1OCCN1CCCCC1.Cl` to `CCN1CCN(c2cc(C)c3cc(NC(=O)c4ccc(OC)c(OC)c4)ccc3n2)CC1`, the Inhibition rises from 11% to 23%.

First: COc1cc2nc(N3CC(C)N(C(=O)Cc4ccc(-c5ccccc5)cc4)C(C)C3)nc(N)c2cc1OC (stereo not given)
Second: CCNC(=O)N1CCN(c2nc(-c3ccccc3)nc(COC)c2Cc2ccc(C)cc2)CC1
The Inhibition of the first is lower: 12% for the first, 94% for the second.

Going from `CC(COc1ccc2c(c1)OC(C)(C)CC2c1ccccc1)NCC(O)c1cccc(Cl)c1.Cl` (stereo not given) to `C[C@H](Cc1ccc(S(=O)(=O)c2ccc(C[C@@H](C)NC[C@H](O)c3cccc(Cl)c3)cc2)cc1)NC[C@H](O)c1cccc(Cl)c1.Cl`, the Inhibition rises from 96% to 98%.

First: COc1ccc(-c2ccc(NC(=O)c3ccc(C#N)cc3)cc2)cc1CN1CCNCC1.O=C(O)C(F)(F)F
Second: Cc1cccc2nc(-c3ccc(-c4cccc(CNCCN5CCNCC5)c4)cc3)[nH]c12.O=C(O)C(F)(F)F
The Inhibition of the first is higher: 42% for the first, 2% for the second.

First: N#Cc1ccc(N(CCOc2ccc(Cl)c(F)c2)Cc2ccccc2C(F)(F)F)cc1C(F)(F)F
Second: N#Cc1cccc(CN(Cc2ccc(Cl)c(Cl)c2)S(=O)(=O)c2cccc([N+](=O)[O-])c2)c1
The Inhibition of the first is lower: 43% for the first, 73% for the second.

Going from `CCCCOc1ccc(/C=C/c2ccc(-c3c(C)[nH]c(C)c(Cl)c3=O)s2)cc1` to `COc1ccc(CCNCc2cc3c(C(C)(C)C)nn(-c4ccc(Cl)cc4)c3[nH]c2=O)cc1OC`, the Inhibition rises from 96% to 99%.

Compared with `CCN1CCCC1CN(Cc1ccc(-c2ccc(C(F)(F)F)cc2)cc1)C(=O)Cn1c(CCc2cccc(F)c2F)nc(=O)c2ccccc21.O=C(O)C(O)C(O)C(=O)O` (stereo not given), `COc1ccc(C(=O)CCC(=O)N(Cc2ccc(-c3ccc(CNCCc4ccccc4)cn3)cc2)C(C)CN(C)C)cc1F.O=C(O)C(F)(F)F` (stereo not given) is higher in Inhibition: 51% for the first, 57% for the second.

First: O=C(Nc1cccc(-c2ccc(-c3nc4cc(C(F)(F)F)ccc4[nH]3)s2)c1)c1cccnc1
Second: COc1cccc(-c2cc(C(=O)Nc3cc(Oc4ccc(O)cc4)cc([N+](=O)[O-])c3)on2)c1
The Inhibition of the first is higher: 99% for the first, 30% for the second.

Going from `Cc1cc(N[C@@H](Cc2ccccc2)C(=O)NCc2cccs2)nc(NCCc2ccc(F)cc2)n1.O=C(O)C(F)(F)F` to `O=C(Nc1cccc(OCc2ccccc2)c1)c1ccc(CN2CCC(Cc3ccccc3)CC2)cc1`, the Inhibition falls from 83% to 27%.

First: Cl.N#Cc1ccc2c(c1)CCN(CCC1CCC(NC(=O)c3cc4ccc(Br)cc4[nH]3)CC1)C2 (stereo not given)
Second: CC(C)(C)c1ccc(CNC(=O)/C=C/c2ccc(CNC3CCNCC3)cc2)cc1
The Inhibition of the first is lower: 17% for the first, 21% for the second.

First: CC(C)CCNC(=N)c1ccc(OCCCCCOc2ccc(C(=N)NCCC(C)C)cc2)cc1.Cl
Second: CCOC(=O)c1cc(=O)c2ccc(OCC#N)cc2o1
The Inhibition of the first is higher: 94% for the first, 86% for the second.

`CC(=O)Nc1cccc(/C=C/C(=O)N2CCC(N3CCCCC3)CC2)c1` gave an Inhibition of 0%.

Reference: ChEMBL document CHEMBL1157539, “Thousands of chemical starting points for antimalarial lead identification” (Nature, 2010)
